A number with no mark means an inactive call. Calls of active or inactive are those of the source.
Assay: budding yeast growth changes without added modifier – OD600, strain BY4716, 24 h, basal condition, primary screen (AID 1173)
Settings: S. cerevisiae BY4716 growth, OD600, 24 h; higher = more signal, called active from +8 up or from −8 down

SMILES | z-score
O=C(CS)NCCCCCCNC(=O)[C@@H]1C[C@@H]2C(=O)N3CCC[C@H]3C(=O)N2[C@@H]1c1cccc(OCCO)c1 | -0.21
COc1ccccc1CN1C(=O)c2ccccc2[C@@H](C(=O)NC(C)C)[C@@H]1c1ccc(CO)cc1 | -0.186
C=CCOC(=O)[C@@H]1[C@H]2C(=O)O[C@H](c3ccccc3)[C@H](c3ccccc3)N2[C@H](c2ccc(OCCOC(=O)[C@H]3C[C@H]4C(=O)N[C@@H](CCCCNC(C)=O)C(=O)N4[C@H]3c3cccc(OCCO)c3)cc2)[C@@]12C(=O)Nc1ccc(I)cc12 | 1.39
O=C1OCC=C[C@H]2OC34C=CCN(Cn5nnc6ccccc65)C(=O)[C@H]3N(CCCCCCO)C(=O)[C@@H]4[C@@H]12 (stereo not given in full) | -0.344
COC(=O)Cn1c(C(=O)N2CCCC2)cc2c1C[C@H]1CN(C(=O)c3ccccc3)[C@@](Cc3ccc(F)cc3)(C(=O)OC)[C@@H]21 | 0.702
COc1cc(OC)c(C(O)C2C=CC3C(=O)N(c4ccccc4)C(=O)C3N2Nc2ccc(C#N)cc2)cc1Br (stereo not given) | -6.31
COc1ccc([Si](C)(C)[C@@H]2[C@@H](CC(=O)N3CCC[C@H]3CO)O[C@]3(C(=O)N(Cc4ccc(N5C(=O)c6cccc7cccc5c67)cc4)c4ccccc43)[C@H]2C)cc1 | 0.165
CC=CC(O)C1C=CC2C(=O)N(c3ccccc3)C(=O)C2N1Nc1ccccc1 (stereo not given) | -1.01
CC(C)C(=C=CC[C@@H](O)c1ccccc1OCCO)C[C@@H](O)COCc1ccccc1 | -15.5 (active)
CC(C)(C)N1CC=CC23O[C@@H]4C=CCOC(=O)[C@@H]4[C@H]2C(=O)N(CCCO)[C@@H]3C1=O (stereo not given in full) | 0.114
COc1c(C)cc(-c2cc3c(c(-c4ccccc4)n2)[Si](C(C)C)(C(C)C)OC3)cc1C | 0.256
Cc1ccc(S[C@]2(C(=O)NCC(C)C)CC(=O)N(Cc3ccccc3Cl)[C@@H]2c2ccc(CO)cc2I)cc1 | -1.61
O=C1O[C@@H](c2ccccc2)[C@@H](c2ccccc2)N2[C@@H](c3ccccc3OCCO)[C@]3(C(=O)Nc4ccc(C#CC5=CCCCC5)cc43)[C@@H](C(=O)NC[C@H](O)c3ccccc3)[C@H]12 | 0.961
O=C(O)[C@H](Cc1ccccc1)n1cc(-c2ccccn2)nn1 | -0.65
CC1CC/C=C\[C@H]2OC34C=CCN(CCN5CCOCC5)C(=O)[C@H]3N(CCO)C(=O)[C@@H]4C2C(=O)O1 (stereo not given in full) | -0.158
CCOC(=O)C[C@H]1[C@H](OC(=O)c2ccc(-c3ccccc3)cc2)[C@@H](NC(=O)C2CCCCC2)c2cc(OCCCO)ccc2N1C(=O)c1ccccc1 | 1.44
COCCCNC(=O)[C@@]1(Sc2ccc(C)cc2)CC(=O)N(Cc2cc(C(F)(F)F)cc(C(F)(F)F)c2)[C@@H]1c1ccc(CO)cc1 | -0.138
CCCC[C@@H]1C[C@H]1[C@@H](NC(=O)c1cccnc1)c1ccc(-c2ccccc2)cc1 | -3.34
O=C1O[C@@H](c2ccccc2)[C@@H](c2ccccc2)N2[C@@H](c3ccc(O)cc3)[C@]3(C(=O)Nc4ccc(C#CCCO)cc43)[C@@H](C(=O)Nc3nc4ccccc4s3)[C@H]12 | 0.442
O=C(O)[C@]1(Cc2ccccc2)N=C(c2ccc(OCCCO)cc2)O[C@@H]1c1ccccc1 | -1.13
Cc1ccc(S[C@]2(C(=O)NCc3ccccc3)CC(=O)N(C(C)C)[C@@H]2c2ccc(CO)cc2I)cc1 | -1.93
Cc1ccc(C(C)CC(O)C2C=CC3C(=O)N(c4ccccc4)C(=O)C3N2Nc2ccc(C(C)C)cc2)o1 (stereo not given) | 0.123
C=CC[C@]12N=C(c3ccc(OCCCO)cc3)O[C@H]1c1ccccc1N(C)C2=O | -1.62
C=C(COC)/C(=C/C[C@@H](OC(=O)c1ccncc1)c1ccc(CO)o1)c1cnc2ccccc2c1 | 0.705
O=C1NC(=O)C2C1C=CC(C(O)c1cc(C(F)(F)F)cc(C(F)(F)F)c1)N2Nc1ccc(Cl)cc1Cl (stereo not given) | -4.29
